Here are results for 24 molecules from PubChem BioAssay (NCATS).

Molecules are shown by their SMILES. Calls of active or inactive are those of the source. Entries that show only a call come without a potency. Calls come from the whole dose curve; as a rule, active = well fitted activation curve with a large enough effect; inconclusive = small, poorly fitted or top-dose-only effect; inactive = flat fitted curve, though single readings scatter.
Potency is the fitted concentration of half-maximal effect.

This test can be described thus: Confirmation and Secondary Assay for Modulators of Hemoglobin Beta Chain Splicing at IVS2 654 locus (AID 910).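 Note: HeLa cells stably carrying EGFP split by mutant beta-globin IVS2-654 intron.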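 Note: potency of activators that raise GFP signal by restoring correct splicing.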 As to conditions: HeLa EGFP-654 splicing reporter, GFP fluorescence, 48 h; series mostly up to 46.1 µM. The source says:
NIH Chemical Genomics Center [NCGC] NIH Molecular Libraries Screening Centers Network [MLSCN] MLSCN Grant: 1 X01 MH080684-01 PI Name: Dr. Ryszard Kole NCGC Assay Overview: Modulation of Alternative Splicing as Therapy Abnormal splicing is associated with a number of diseases, including cancer and genetic diseases such as cystic fibrosis, muscular dystrophy and beta-thalassemia. Alteration of disease associated splicing patterns provides a promising target for treatment. […] Mutations in the second intron of the b-globin gene at positions 654 or 705 are clinically relevant and cause mis-splicing which results in an out of frame gene product. […] EGFP-654 HeLa Cells as screen system. HeLa cell lines were stably transfected with a construct in which the EGFP (enhanced green fluorescent protein) cDNA was interrupted by the second intron of the beta-globin gene (IVS2-654). The ISV2 intron contains mutations which cause mis-splicing of EGFP and premature termination of EGFP which results in a nonfluorescent protein product. […] Expression of the transgene was driven by the CMV promoter. We concluded that a low molecular weight compound, which restored correct splicing of intron 2 would also generate functional EGFP protein, resulting in a fluorescent signal. Thus, the HeLa cells that express the EGFP-654 construct can be used for high throughput screening of a chemical library.
NCGC Assay Protocol Summary: Confirmatory Screening. Freshly thawed HeLa EGFP-654 cells were seeded in 5 ul of optimem media (Invitrogen) containing 2 % fetal calf serum (Hyclone) and 1x penicillin/streptomycin (Invitrogen) at a concentration of 500 cells per well in 1536-well plates. Cells were incubated overnight at 37C in 5% CO2. The next day, cells were treated with DMSO, 500 nM antisense ISV2 654 PNA control oligo, or library compound and allowed to grow at 37C in 5% CO2 for 2 days. The PNA oligo blocked the mutation site in the intron and allowed proper (wild type) splicing to occur, resulting in full length EGFP expression and also allowed for optimization of the assay parameters. Plates were read in the Acumen Explorer (TTP Labtech) using 488 nm laser excitation and 500-520 nm emission PMT filter in a 1 x 8 uM capture mode. Fluorescnet objects ranging in size from 5 to 250 uM were measured and the total peak GFP intensity for each well was used for data analysis. Keywords: Thalassemia, beta-thalassemia, beta-globin, EGFP, ISV2 654, ISV2 705, SSO, PNA, antisense, splicing, MLSMR, MLSCN, NIH Roadmap, qHTS, NCGC
Take `O=C(O)c1ccccc1-c1c2cc(Br)c(=O)cc-2oc2[c]([Hg])c(O)c(Br)cc12`: the Potency entry was “inactive”.

With `CN1C(=O)CCS(=O)(=O)[C@H]1c1ccc(Cl)cc1`, the Potency result is “inactive”.

As for `C=CCSSCC=C`, the Potency result is “inactive”.

Regarding `O=C(O)CF`, the Potency result is “inactive”.

For `Cc1ccc(C[N+](C)(C)C)o1`, the Potency result was “inactive”.

Take `CN1CCN(C(=O)O[C@@H]2c3nccnc3C(=O)N2c2ccc(Cl)cn2)CC1`: the Potency result was “inactive”.

As for `CC(C)=CCCC1(C)C=Cc2c(O)c3c(c(CC=C(C)C)c2O1)OC12C(=CC4CC1C(C)(C)OC2(C/C=C(/C)C(=O)O)C4O)C3=O` (centres undefined), the Potency entry is “inactive”.

`Clc1ccc(COC(Cn2ccnc2)c2ccc(Cl)cc2Cl)c(Cl)c1` (centres undefined): the Potency entry is “inactive”.

For `O=c1c(O)c(-c2ccc(O)c(O)c2)oc2c(O)c(O)cc(O)c12`, the Potency result was “inactive”.

With `COC1C(O)C(C)O[C@@H](OC2CC[C@@]3(C)C4CC[C@]5(C)C(C6=CC(=O)OC6)CC[C@@]5(O)C4CC[C@@H]3C2)C1O` (some centres undefined), the Potency entry is “inactive”.

`COc1ccc2c3c([nH]c2c1)C(C)=NCC3`: the Potency entry is “inactive”.

For `CC1OC(=O)C(C(C)C)NC(=O)C(C(C)C)OC(=O)C(C(C)C)NC(=O)C(C)OC(=O)C(C(C)C)NC(=O)C(C(C)C)OC(=O)C(C(C)C)NC(=O)C(C)OC(=O)C(C(C)C)NC(=O)C(C(C)C)OC(=O)C(C(C)C)NC1=O` (centres undefined), the Potency result is “inactive”.

With `COc1cccc2c1cc([N+](=O)[O-])c1c(C(=O)O)cc3c(c12)OCO3`, the Potency entry was “inactive”.

`COc1ccc2c(c1)[nH]c1c(C)nccc12`: the Potency entry is “inactive”.

For `Oc1c(Cl)c(Cl)c(Cl)c(Cl)c1Cl`, the Potency result was “inactive”.

With `CN1CC(CO)=C[C@H]2c3cccc4[nH]cc(c34)C[C@H]21`, the Potency result was “inactive”.

Consider `C[N+](C)(C)CC(=O)[O-]`, for which the Potency result was “inactive”.

For the molecule `CC1CCCC(=O)CCC/C=C/c2cc(O)cc(O)c2C(=O)O1` (centres undefined), the Potency entry is “inactive”.

Consider `CCN(CC)/[N+]([O-])=N/O`, for which the Potency entry was “inactive”.

Take `c1cncc(C2CCCCN2)c1` (centres undefined): the Potency result was “inactive”.

Regarding `CC[C@@]1(O)C(=O)OCc2c1cc1n(c2=O)Cc2cc3cc(O)ccc3nc2-1`, the Potency is 12.6 µM (active).

Take `C=CC1CN2CCC1CC2C(O)c1ccnc2ccccc12` (centres undefined): the Potency result was “inactive”.

For `O=c1ccc2c(O)c3ccoc3cc2o1`, the Potency entry is “inactive”.

Take `C[C@@]12CCC(OS(=O)(=O)O)C[C@@H]1CCC1C2CC[C@]2(C)C(=O)CCC12` (some centres undefined): the Potency result was “inactive”.
